Data: PubChem BioAssay (Tox21)
Where “and” joins values, the source holds several entries; their conditions need not be identical. Equal values may be shown once. Inconclusive results are not listed. Some compounds were tested as several samples or in several runs, with calls that do not always agree. Calls of active or inactive are those of the source. Unless noted, the call rests on the fitted dose curve; in most records, active means well fitted curve in the direction sought with a large enough effect in the repeat runs; inconclusive means weak or mixed curves; inactive means no such curve, though single readings can be large; an effect the other way counts as inactive or inconclusive.

Key:
[1] = qHTS assay to identify aromatase inhibitors - cell viability counter screen (AID 743084);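 further: cells stimulated with testosterone during compound exposure; nearly all actives have a fitted effect of over 55% in size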
[2] = qHTS assay to identify small molecule that activate the aryl hydrocarbon receptor (AhR) signaling pathway - cell viability counter screen (AID 743086);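 further: HepG2 liver cells carrying the AhR DRE luciferase reporter; series mostly up to about 70 µM; nearly all actives have a fitted effect of over 45% in size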
In short: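 Cytotoxicity counter screen: CellTiter-Fluor signal (30 min, 37 C) in 4000 HepG2 cells/well carrying the DRE-luciferase reporter, following 24 h compound exposure at 37 C.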

[3] = target: Peroxisome proliferator-activated receptor gamma (Homo sapiens) (UniProt P37231); test: qHTS assay to identify small molecule agonists of the peroxisome proliferator-activated receptor gamma (PPARg) signaling pathway (AID 743094; active means well fitted activation curve with a large enough effect in the signal ratio in the repeat runs, not every such curve was filed as active; the % refers to the signal ratio)
In short: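 Agonist activity was taken from a beta-lactamase reporter (FRET substrate, 1 h at room temperature) in HEK293H cells carrying a PPARg UAS-bla construct. Compounds in DMSO were incubated 17 h at 37C after a 5 h cell pre-incubation.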

[4] = target: Peroxisome proliferator-activated receptor gamma (Homo sapiens) (UniProt P37231); test: qHTS assay to identify small molecule antagonists of the peroxisome proliferator-activated receptor gamma (PPARg) signaling pathway (AID 743191; calls by dose curve; further: nearly all actives have a fitted effect of over 30% in size; further: potency means the concentration at half of the fitted maximal effect)
In short: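 Beta-lactamase reporter under UAS control in HEK293H PPARg-bla cells; compound treatment 17 h at 37C. Read-out: fluorescence intensity after 1 h room-temperature incubation with LiveBLAzer B/G FRET substrate.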

[5] = qHTS assay to identify small molecule antagonists of the peroxisome proliferator-activated receptor gamma (PPARg) signaling pathway - cell viability counter screen (AID 743194); further: nearly all actives have a fitted effect of over 55% in size
In short: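 Viability was measured as CellTiter-Glo luminescence in GeneBLAzer PPARg UAS-bla HEK293H cells. These cells had been exposed 17 h at 37 C to compounds together with rosiglitazone at 50 nM final, with the beta-lactamase readout taken in the same wells.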

[6] = qHTS assay for small molecule agonists of the antioxidant response element (ARE) signaling pathway (AID 743202; active means well fitted activation curve with a large enough effect in the signal ratio in the repeat runs, not every such curve was filed as active; the % refers to the signal ratio; further: potency means the concentration at half of the fitted maximal effect)
In short: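 Beta-lactamase reporter activity, read as fluorescence intensity, reflects ARE/Nrf2 pathway induction in HepG2 cells after 16 h compound exposure at 37 C; substrate loading was 2 h at room temperature.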

[7] = qHTS assay for small molecule agonists of the antioxidant response element (ARE) signaling pathway - cell viability counter screen (AID 743203; calls by dose curve; further: nearly all actives have a fitted effect of over 55% in size)
In short: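 Viability counter screen: CellTiter-Glo luminescence, read after 30 min at room temperature, in ARE-bla HepG2 wells. Compound exposure lasted 16 h at 37C/5% CO2, following a 5 h pre-incubation of the cells after plating.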

[8] = qHTS assay for small molecule activators of the heat shock response signaling pathway - cell viability counter screen (AID 743209); further: nearly all actives have a fitted effect of over 50% in size
In short: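 Cytotoxicity counter screen run in the same wells as the heat-shock bla reporter assay: HeLa HSE-bla cells, 5 h compound exposure at 37 C, viability read by CellTiter-Glo luminescence.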

[9] = qHTS assay to identify small molecule agonists of the peroxisome proliferator-activated receptor delta (PPARd) signaling pathway - cell viability counter screen (AID 743211); further: nearly all actives have a fitted effect of over 55% in size; further: potency means the concentration at half of the fitted maximal effect
In short: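 PPARd-bla HEK293H cells (3000/well) were pre-incubated 5 h at 37 C, then exposed to compound for 17 h at 37 C. After 2 h with LiveBLAzer substrate, CellTiter-Glo was added to the same wells; luminescence read after 30 min at room temperature.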

[10] = target: Peroxisome proliferator-activated receptor delta (Homo sapiens) (UniProt Q03181); test: qHTS assay to identify small molecule agonists of the peroxisome proliferator-activated receptor delta (PPARd) signaling pathway (AID 743212; calls by dose curve;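 further: HEK293H cells with PPARd UAS beta-lactamase reporter GeneBLAzer system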)
In short: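 Steps: seed PPARd-bla HEK293H cells; incubate 5 h, 37 C, 5% CO2; add compounds in DMSO; incubate, 37 C; add LiveBLAzer B/G FRET substrate; hold 2 h at room temperature; measure fluorescence.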

[11] = qHTS assay to identify small molecule antagonists of the peroxisome proliferator-activated receptor delta (PPARd) signaling pathway - cell viability counter screen (AID 743213); further: nearly all actives have a fitted effect of over 50% in size
In short: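 Cytotoxicity counter screen: CellTiter-Glo luminescence read 30 min after addition, in the same wells as the reporter assay. There, PPARd UAS-bla HEK293H cells (3000/well) were treated 17 h at 37 C with compound and 300 nM L165041.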

[12] = target: Peroxisome proliferator-activated receptor delta (Homo sapiens) (UniProt Q03181); test: qHTS assay to identify small molecule antagonists of the peroxisome proliferator-activated receptor delta (PPARd) signaling pathway (AID 743215; active means well fitted inhibition curve with a large enough effect in the signal ratio in the repeat runs, not every such curve was filed as active; the % refers to the signal ratio;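 further: cells stimulated with agonist L165041 at 300 nM final during compound exposure; series mostly up to about 62 µM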)
In short: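 Agonist L165041 (300 nM final) added with compound to PPARd-bla HEK293H UAS-bla reporter cells; 17 h incubation at 37 C. Read-out: LiveBLAzer FRET substrate, 2 h at room temperature, fluorescence intensity.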

[13] = qHTS assay to identify small molecule agonists of the farnesoid-X-receptor (FXR) signaling pathway - cell viability counter screen (AID 743218); further: nearly all actives have a fitted effect of over 45% in size
In short: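 Viability counter screen in the same wells: CellTiter-Glo luminescence, 30 min room-temperature incubation, measured after the beta-lactamase read. Cells were GeneBLAzer FXR-UAS-bla HEK 293T, compound-treated 16 h at 37C.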

[14] = target: Vitamin D3 receptor (Homo sapiens) (UniProt P11473); test: qHTS assay to identify small molecule agonists of the vitamin D receptor (VDR) signaling pathway (AID 743222; calls by dose curve)
In short: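 Agonist mode, beta-lactamase reporter: fluorescence from LiveBLAzer B/G FRET substrate (2 h, room temperature) read after 16 h compound treatment at 37 C of VDR-bla cells, which were pre-incubated 4 h after seeding.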

[15] = target: Vitamin D3 receptor (Homo sapiens) (UniProt P11473); test: qHTS assay to identify small molecule antagonists of the vitamin D receptor (VDR) signaling pathway (AID 743223; active means well fitted inhibition curve with a large enough effect in the signal ratio in the repeat runs, not every such curve was filed as active; the % refers to the signal ratio)
In short: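 VDR-bla cells were treated with compound plus 3 nM final 1alpha,25-dihydroxyvitamin D3 for 16 h at 37C. Beta-lactamase reporter read by B/G FRET substrate fluorescence after 2 h at room temperature. qHTS format.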

[16] = target: Aryl hydrocarbon receptor (Homo sapiens) (UniProt P35869); test: qHTS assay to identify small molecule that activate the aryl hydrocarbon receptor (AhR) signaling pathway (AID 743085);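 further: HG2L7.5c1 human HepG2 liver cells with stably integrated DRE-driven firefly reporter; series mostly up to about 70 µM; nearly all actives have a fitted effect of over 15% in size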
In short: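 HepG2 cells stably carrying a 20-DRE firefly luciferase reporter (HG2L7.5c1) treated with compound for 24 hr at 37C. Luciferase read by ONE-Glo luminescence, with CellTiter-Fluor viability read first.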

[17] = qHTS assay for small molecule activators of the heat shock response signaling pathway (AID 743210; active means well fitted activation curve with a large enough effect in the signal ratio in the repeat runs, with a control signal flat, not every such curve was filed as active; the % refers to the signal ratio;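 further: HeLa cells with beta-lactamase reporter driven by heat shock elements; series mostly up to about 63 µM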)
In short: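 Fluorescence from a cleaved B/G FRET substrate (2.5 h, room temp) reports HSE-driven beta-lactamase in HeLa cells treated 5 h at 37 C with DMSO-dissolved compounds.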

[18] = qHTS assay to identify small molecule antagonists of the farnesoid-X-receptor (FXR) signaling pathway - cell viability counter screen (AID 743221; active means well fitted cell-killing curve with a large enough effect in the repeat runs, not every such curve was filed as active; further: nearly all actives have a fitted effect of over 50% in size)
In short: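 GeneBLAzer FXR-UAS-bla HEK 293T cells, compound plus chenodeoxycholic acid (50 uM final), 16 h at 37 C. CellTiter-Glo added to the same wells after the beta-lactamase read; luminescence read after 30 min at room temperature as viability.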

Measured: Potency

Sequence of Peroxisome proliferator-activated receptor gamma (Homo sapiens) (P37231 whole entry, looked up): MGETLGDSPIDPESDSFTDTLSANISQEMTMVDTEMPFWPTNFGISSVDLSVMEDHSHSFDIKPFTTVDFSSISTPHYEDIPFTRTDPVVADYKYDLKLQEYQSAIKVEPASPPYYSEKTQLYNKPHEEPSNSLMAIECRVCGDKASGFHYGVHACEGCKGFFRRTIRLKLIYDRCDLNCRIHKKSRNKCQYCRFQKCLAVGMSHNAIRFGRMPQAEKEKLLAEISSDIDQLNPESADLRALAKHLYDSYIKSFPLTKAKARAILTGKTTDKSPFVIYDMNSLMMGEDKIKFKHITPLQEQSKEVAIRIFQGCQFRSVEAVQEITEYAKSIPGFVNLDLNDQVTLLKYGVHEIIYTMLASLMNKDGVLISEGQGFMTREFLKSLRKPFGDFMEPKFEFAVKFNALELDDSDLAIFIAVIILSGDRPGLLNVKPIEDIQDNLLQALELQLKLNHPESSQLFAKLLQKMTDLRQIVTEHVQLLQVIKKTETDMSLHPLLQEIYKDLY
Sequence of Peroxisome proliferator-activated receptor delta (Homo sapiens) (Q03181 whole entry, looked up): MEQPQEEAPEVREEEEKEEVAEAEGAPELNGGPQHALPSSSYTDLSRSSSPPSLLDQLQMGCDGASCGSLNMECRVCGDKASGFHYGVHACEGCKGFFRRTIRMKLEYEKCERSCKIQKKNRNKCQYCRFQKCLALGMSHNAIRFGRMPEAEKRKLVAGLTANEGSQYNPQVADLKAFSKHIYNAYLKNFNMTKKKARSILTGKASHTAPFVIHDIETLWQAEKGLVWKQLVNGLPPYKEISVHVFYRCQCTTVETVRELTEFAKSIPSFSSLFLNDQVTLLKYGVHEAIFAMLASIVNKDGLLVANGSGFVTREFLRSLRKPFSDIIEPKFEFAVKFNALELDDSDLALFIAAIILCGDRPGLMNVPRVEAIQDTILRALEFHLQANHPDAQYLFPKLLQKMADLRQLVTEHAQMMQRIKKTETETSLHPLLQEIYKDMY
Sequence of Vitamin D3 receptor (Homo sapiens) (P11473 whole entry, looked up): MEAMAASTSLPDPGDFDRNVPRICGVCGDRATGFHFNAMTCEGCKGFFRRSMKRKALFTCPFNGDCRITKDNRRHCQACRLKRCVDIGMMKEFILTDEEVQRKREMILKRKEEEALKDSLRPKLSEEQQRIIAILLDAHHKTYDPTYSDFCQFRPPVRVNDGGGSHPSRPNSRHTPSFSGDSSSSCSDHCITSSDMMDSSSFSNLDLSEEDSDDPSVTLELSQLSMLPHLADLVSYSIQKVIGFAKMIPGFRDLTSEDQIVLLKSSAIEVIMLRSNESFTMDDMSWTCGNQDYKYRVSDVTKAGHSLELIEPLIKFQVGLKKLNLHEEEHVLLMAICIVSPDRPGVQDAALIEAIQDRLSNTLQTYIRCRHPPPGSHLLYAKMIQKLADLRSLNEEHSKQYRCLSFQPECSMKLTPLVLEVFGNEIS
Sequence of Aryl hydrocarbon receptor (Homo sapiens) (P35869 whole entry, looked up): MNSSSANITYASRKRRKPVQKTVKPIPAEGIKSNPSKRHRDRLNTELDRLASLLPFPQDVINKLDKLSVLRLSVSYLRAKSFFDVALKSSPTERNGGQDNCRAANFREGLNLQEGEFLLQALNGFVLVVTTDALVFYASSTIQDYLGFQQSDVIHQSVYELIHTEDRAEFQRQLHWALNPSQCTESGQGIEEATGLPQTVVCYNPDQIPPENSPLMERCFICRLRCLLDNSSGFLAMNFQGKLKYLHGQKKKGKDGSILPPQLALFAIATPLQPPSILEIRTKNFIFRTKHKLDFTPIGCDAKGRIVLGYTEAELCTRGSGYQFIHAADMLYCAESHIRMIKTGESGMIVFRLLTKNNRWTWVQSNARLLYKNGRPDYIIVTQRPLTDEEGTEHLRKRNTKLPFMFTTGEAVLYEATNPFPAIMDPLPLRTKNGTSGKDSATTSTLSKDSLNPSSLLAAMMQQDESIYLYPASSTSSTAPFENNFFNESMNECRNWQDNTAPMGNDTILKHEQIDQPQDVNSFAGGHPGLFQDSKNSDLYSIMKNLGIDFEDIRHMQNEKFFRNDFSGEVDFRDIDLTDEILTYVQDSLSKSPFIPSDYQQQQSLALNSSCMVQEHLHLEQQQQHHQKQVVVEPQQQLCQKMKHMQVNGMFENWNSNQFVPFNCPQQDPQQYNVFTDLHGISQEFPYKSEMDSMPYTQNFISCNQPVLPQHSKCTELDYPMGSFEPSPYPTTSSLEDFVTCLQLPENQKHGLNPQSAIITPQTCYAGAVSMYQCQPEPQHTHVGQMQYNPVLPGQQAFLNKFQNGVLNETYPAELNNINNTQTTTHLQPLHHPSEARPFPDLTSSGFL

CN1[C@@H]2CC(OC(=O)[C@H](CO)c3ccccc3)C[C@H]1[C@@H]1O[C@@H]12 (stereo partly specified)
not listed: [16] | [17] | [18]
inactive: all other assays above

CCCCCCc1ccc(O)cc1O
active: [4] 11.9 µM | [6] 24.4 µM and 26.6 µM
43.8 µM (active) and inactive: [9]
not listed: [1] | [10] | [12] | [18]
inactive: all other assays above

CC(C)c1c(C(=O)Nc2ccccc2)c(-c2ccccc2)c(-c2ccc(F)cc2)n1CC[C@@H](O)C[C@@H](O)CC(=O)O
active: [6] 13.2 µM
not listed: [3] | [4] | [10] | [12] | [16]
inactive: all other assays above

CC(=O)Nc1c(I)c(NC(C)=O)c(I)c(C(=O)O)c1I
inactive: [2] | [5] | [6] | [7] | [8] | [9] | [11] | [13] | [18]

COc1ccc(C(Cl)=C(c2ccc(OC)cc2)c2ccc(OC)cc2)cc1
not listed: [3] | [4] | [6]
inactive: all other assays above
